This is a sample that favours compounds with a hit; in the whole collection about 2.5% have one here.
TMEM16A act = activators or potentiators of mouse TMEM16A chloride channel. HEK293 TMEM16A/YFP-H148Q/I152L, iodide quench fluorescence; active compounds read low. B-score at 10 µM. Q8BHY3. 340,000 tested, 0.3% active;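 active = fluorescence-ratio B-score plate-corrected deviation score at least 3 library SD below zero, with starting fluorescence score within 5 deviations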;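 also: channel opened by trigger with iodide after compound preincubation; score built on the fluorescence ratio of max minus min over baseline; more negative score means more quench and so TMEM16A activation or potentiation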
Target sequence (Q8BHY3 whole entry, looked up): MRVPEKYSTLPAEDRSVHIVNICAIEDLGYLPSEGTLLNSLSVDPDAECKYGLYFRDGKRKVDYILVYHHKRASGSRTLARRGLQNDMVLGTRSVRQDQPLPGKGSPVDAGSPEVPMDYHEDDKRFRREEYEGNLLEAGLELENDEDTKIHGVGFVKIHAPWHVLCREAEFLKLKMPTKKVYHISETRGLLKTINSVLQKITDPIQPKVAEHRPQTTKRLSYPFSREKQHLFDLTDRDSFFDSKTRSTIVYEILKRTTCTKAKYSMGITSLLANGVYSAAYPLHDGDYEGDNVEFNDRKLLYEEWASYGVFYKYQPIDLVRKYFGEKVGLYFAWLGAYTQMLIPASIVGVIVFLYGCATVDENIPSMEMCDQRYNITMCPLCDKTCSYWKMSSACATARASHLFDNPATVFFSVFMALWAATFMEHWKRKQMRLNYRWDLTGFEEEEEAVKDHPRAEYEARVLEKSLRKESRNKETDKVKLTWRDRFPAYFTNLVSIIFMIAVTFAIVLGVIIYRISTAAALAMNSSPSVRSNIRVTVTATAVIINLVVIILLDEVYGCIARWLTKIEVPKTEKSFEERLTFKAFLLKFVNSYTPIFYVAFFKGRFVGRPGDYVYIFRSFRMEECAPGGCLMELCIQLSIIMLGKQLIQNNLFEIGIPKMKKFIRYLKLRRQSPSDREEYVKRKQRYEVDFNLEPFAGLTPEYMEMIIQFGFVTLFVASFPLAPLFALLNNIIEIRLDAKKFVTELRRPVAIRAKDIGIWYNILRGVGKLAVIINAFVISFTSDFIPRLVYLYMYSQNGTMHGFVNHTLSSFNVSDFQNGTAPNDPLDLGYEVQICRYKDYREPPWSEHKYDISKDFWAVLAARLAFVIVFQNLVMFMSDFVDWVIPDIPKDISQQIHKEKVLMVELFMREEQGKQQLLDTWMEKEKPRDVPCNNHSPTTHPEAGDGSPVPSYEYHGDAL
Jurkat NFkB inh = lowers PMA/ionomycin-induced NF-kB signal in Jurkat cells; PMA/ionomycin-induced NF-kB luciferase reporter, luminescence; inhibition, % at 4 µM; 330,000 tested, 0.53% active; in the data active = inhibition above about 50%
ANO1 block = blocks the mouse calcium-activated chloride channel TMEM16A. normalized B-score (activity score, 25-100; higher = stronger inhibition) at 10 µM. 310,000 tested, 1.2% active. HEK293 TMEM16A/YFP iodide influx fluorescence, ionomycin. Q8BHY3;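 active = ratio plate-corrected score three or more library SD toward inhibition, starting fluorescence score within five deviations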;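 also: score derived from kinetic fluorescence span divided by baseline fluorescence per well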
aSyn UTR inh = 5' untranslated region of α-synuclein, MLPCN primary screen. 300,000 tested, 0.82% active. alpha-synuclein 5'UTR reporter, inhibitor activity. inhibition, % (tested at 7.5 µM). AID 1813; in the data active = inhibition above about 60%; inconclusive = no clear call, values can overlap the other calls;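 also: H4 neuroglioblastoma cells stably carrying SNCA 5'UTR luciferase fusion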
697 NFkB inh = inhibitors of the PMA/ionomycin-induced NF-kB reporter in 697 B cells; 697 B-cell NF-kB luciferase reporter, 16 h; inhibition, % at 4 µM; 330,000 tested, 0.33% active; in the data active = inhibition above about 35%
KLF5 inhibitor = kruppel-like factor 5 inhibition | DLD-1 KLF5 promoter-luciferase reporter, luminescence | inhibition, % at 5 µM | 290,000 tested, 0.23% active | AID 1700;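 active = inhibition above a per-plate limit of that plate's mean compound inhibition plus 3 SD, cut at about 60% in these data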;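 also: higher means less KLF5 promoter-driven luciferase light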
TMEM16A reconf = reconfirmed blocker of mouse TMEM16A calcium-activated chloride channel; 2,300 tested, 39% active; HEK293 TMEM16A/YFP-H148Q, iodide quench fluorescence; ionomycin added to raise cell calcium; shares compounds with ANO1 block; inhibition, % at 10 µM;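 active = mean duplicate percent inhibition, scaled so buffer wells are 0 and the reference blocker 100, over three buffer SD above buffer mean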
HEK293 Ca mobil = counter-screen for TMEM16A inhibitors: effect on calcium mobilization; TMEM16A/YFP HEK293, Fluo4 calcium mobilization; 2,300 tested, 2% active; shares compounds with ANO1 block; calcium response (% of ionomycin), % at 10 µM;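 active = duplicate-averaged calcium signal over 20% of the ionomycin maximum, relative to buffer baseline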;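 also: each well's signal is peak minus trough fluorescence divided by its pre-addition baseline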
Parental YFP cnt = counter-screen for TMEM16A inhibitors: effect in parental YFP-HEK293 cells; shares compounds with ANO1 block; iodide YFP quench, ionomycin; YFP ratio F(max-min)/F0 at 10 µM; 2,300 tested, under 10 active; AID 652233;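 active = yellow fluorescent protein signal ratio exceeding the buffer control mean by over 5 SD of those controls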;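 also: ratio is mean of duplicate wells from kinetic YFP trace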
ClC-1 inh = rat ClC-1 inhibition, TMEM16A specificity screen | 2,300 tested, under 10 active | AID 652236 | CHO ClC-1-YFP, iodide influx fluorescence quench; iodide control reads 0, buffer control 100 | shares compounds with ANO1 block | ratio percent, % at 10 µM;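 active = duplicate-mean ratio percent above the mean of iodide-only control wells, which defines zero, plus 5 of their SD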;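 also: higher percent means stronger block of ClC-1 iodide influx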
Hits are given with their value; 0 = inactive; ? = inconclusive; - = no result shown.

SMILES	TMEM16A act	Jurkat NFkB inh	ANO1 block	aSyn UTR inh	697 NFkB inh	KLF5 inhibitor	TMEM16A reconf	HEK293 Ca mobil	Parental YFP cnt	ClC-1 inh
CC(C)C(C)(C#N)NC(=O)CSc1ncnc2sc(-c3ccccc3)cc12 (configuration not stated)	0	0	25	0	0	0	0	0	0	0
CC1CN(S(=O)(=O)c2cccc(C(=O)NCCc3ccc(S(N)(=O)=O)cc3)c2)CC(C)O1 (configuration not stated)	0	0	-	-	0	-	-	-	-	-
Cc1ccc(C)c(S(=O)(=O)N2CCC(c3nc4c(nnn4Cc4ccc5c(c4)OCCO5)c(=O)[nH]3)CC2)c1	0	0	0	0	0	0	-	-	-	-
O=C(COC(=O)C1CC2CCCC(C1)C2=O)NC1CCCCC1 (configuration not stated)	0	0	-	-	0	-	-	-	-	-
CS(=O)(=O)c1ccc(C(=O)OCC(=O)Nc2cccc(S(=O)(=O)N3CCCC3)c2)cc1	0	0	0	0	0	-	-	-	-	-
CN(C)S(=O)(=O)c1cccc(COC(=O)c2cccnc2Cl)c1	0	0	25	0	0	0	0	0	0	0
O=C(CC1CCCC1)Nc1cc(C(F)(F)F)ccc1-n1cncn1	0	0	-	-	0	-	-	-	-	-
C#CCN(C(=O)c1cc(COc2cccc(C(F)(F)F)c2)on1)C1CCCCC1	0	0	100	0	0	0	54%	0	0	0
COc1ccc(-c2csc(NC(=O)C3CCN(C(=O)c4ccc(F)cc4)CC3)n2)cc1OC	0	0	100	0	0	0	20.5%	0	0	0
O=C(NCC1CCCN1S(=O)(=O)c1cccs1)c1ccc(Cl)cc1 (configuration not stated)	0	0	0	0	0	-	-	-	-	-
N#CCC(=O)Nc1ccc(C(=O)NNC(=S)NC2CCCCC2)cc1	-	0	-	-	0	-	-	-	-	-
O=C(O)C(c1ccccc1)C1(O)CCC1 (configuration not stated)	0	-	-	-	-	-	-	-	-	-
N#C/C(=C\c1ccc(O)c(O)c1)S(=O)(=O)c1ccccc1	0	0	0	0	0	0	41.0%	0	0	0
O=C(CSc1ccc(Cl)cc1)N1CCN(c2ccc(Cl)cc2[N+](=O)[O-])CC1	0	0	100	0	0	0	0	0	0	0
O=C(Nc1cccc(F)c1)C1CCCN(S(=O)(=O)c2ccccc2)C1 (configuration not stated)	0	0	0	0	0	0	-	-	-	-
CCN(C(=O)CSc1nc2ccc(Cl)cc2[nH]1)C1CCS(=O)(=O)C1 (configuration not stated)	0	0	-	-	0	-	-	-	-	-
Cn1nc(CC(=O)NCc2cccc3ccccc23)c2ccccc2c1=O	0	0	0	0	0	0	-	-	-	-
Cc1ccc(C(=O)OCC(=O)c2c[nH]c3ccccc23)cc1	0	0	0	0	0	0	-	-	-	-
Cc1cc(C(=O)NC2CC(C)(C)Cc3c2cnn3-c2cccc(F)c2)nn1C (configuration not stated)	0	0	0	0	0	0	-	-	-	-
CC1=CC(=O)c2ccccc2C1=O	0	0	0	0	0	0	-	-	-	-
Cc1cc(=O)oc2cc(OCC(=O)OCC(=O)N(C)C3CCS(=O)(=O)C3)ccc12 (configuration not stated)	0	0	0	0	0	0	0	0	0	0
O=S(=O)(NCC1CCCO1)c1ccc(NS(=O)(=O)c2ccc(F)cc2)cc1 (configuration not stated)	0	0	0	0	0	0	-	-	-	-
CSc1nc2sc3c(c2c2nnnn12)CCCC3	0	0	100	0	0	0	0	0	0	0
CCN(CC(=O)Nc1ccccc1OC)C(=O)CC1CCCC1	0	0	-	-	0	-	-	-	-	-
CC1(C)CC(NC(=O)c2cccc(S(=O)(=O)Nc3cccc(Cl)c3)c2)CC(C)(C)N1	0	0	-	-	0	-	-	-	-	-
SMILES	TMEM16A act	Jurkat NFkB inh	ANO1 block	aSyn UTR inh	697 NFkB inh	KLF5 inhibitor	TMEM16A reconf	HEK293 Ca mobil	Parental YFP cnt	ClC-1 inh
COc1ccccc1NS(=O)(=O)c1cccc(C(=O)NC2CCN(Cc3ccccc3)CC2)c1	0	0	100	83	0	-	56%	0	0	0
CCOC(=O)C(=CNc1cc(C)ccc1[N+](=O)[O-])C(=O)OCC	0	0	0	0	0	0	-	-	-	-
CC(=O)Nc1c(-c2cc(=O)oc3cc(C)ccc23)oc2ccccc12	-	0	-	0	0	0	-	-	-	-
CCCc1ccc(Oc2c(-c3ccc(O)c(C)c3O)n[nH]c2C)cc1	0	0	100	0	0	0	0	0	0	0
O=C1C=C(c2cc3ccccc3o2)C[C@@H](c2ccc(F)cc2)C1	0	0	-	-	0	-	-	-	-	-
COC(=O)Cc1ccc(NC(=S)Nc2ccc(N3CCOCC3)cc2)cc1	0	0	25	0	0	0	0	0	0	0
CCOC(=O)CC(=O)CSc1nc2sc(C)cc2c(=O)n1Cc1ccco1	0	0	0	0	0	0	-	-	-	-
CCN1CCN(CC(O)COC(C)C)CC1 (configuration not stated)	0	0	25	0	0	0	0	0	0	0
O=C(COC(=O)c1ccc(O)cc1)Nc1cccc(S(=O)(=O)N2CCCCC2)c1	0	0	25	?	0	0	0	0	0	0
CCCOc1ccc(-c2nc(SCc3ccccc3)[nH]c(=O)c2C#N)cc1OC	0	0	100	0	0	0	30%	0	0	0
Cc1cc(F)ccc1S(=O)(=O)Nc1ccccc1C(=O)Nc1ccccc1N1CCOCC1	0	0	25	0	0	0	0	0	0	0
CC(C)CCN1C(Nc2ccccc2)=NC[C@@H]1CC(C)C	0	0	0	0	0	0	-	-	-	-
CC(=O)Nc1ccc(S(=O)(=O)N2CCN(CCCOc3ccccc3Cl)CC2)cc1	0	0	25	0	0	0	0	0	0	0
CC(C)(C)c1csc(SCC(=O)Nc2ccc(Cl)cn2)n1	0	0	100	0	0	0	0	0	0	0
Cc1ccnc(Nc2nc(-c3ccc(O)c(O)c3)cs2)c1	0	0	25	0	0	0	0	0	0	0
CCCCCCCC(=O)NNC(=O)Cc1ccccc1	0	0	0	0	0	0	-	-	-	-
CCn1c(SCC(=O)c2ccc3c(c2)OCCO3)nnc1C(C)C	0	0	0	-	0	0	0	0	0	0
Cc1ccc(Nc2nc(NCCO)c3ccccc3n2)cc1C	0	0	0	0	0	0	-	-	-	-
Cc1ccnc(NC(=O)COc2ccc3oc4c(c3c2)CCCC4)c1	0	0	100	0	0	0	0	0	0	0

Screening data (PubChem BioAssay)
